# Laboratory results reported in the supplement of paper PMC11417369.
# Over roughly 25,000 sequences, “ln(normalized median fluorescence intensity)” has its median near 9.3; the highest 2% begin near 10. The list comes from a sample in which the highest values are over-represented; it also holds similar and randomly drawn sequences.
# Test system: PF3D7_0420300 AP2 domain 1 (GST-tagged)
# Test: gcPBM binding intensity (ln(normalized median fluorescence intensity)); higher = stronger DNA binding
# In short: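 DNA-binding domains from P. falciparum, fused to GST and produced in E. coli, were put on an Agilent 4 × 180k double-stranded probe array for 1 h in 1× PBS holding 1% milk, 0.2 mg/ml BSA, 0.5% salmon testes DNA and 0.03% Triton X-100. Probes were primer-extended, 36 bp long and drawn from intergenic genomic regions, with negative controls included. After Alexa488 anti-GST antibody detection and a 488 nm scan, binding intensity was set as the highest Masliner-normalised natural-log median intensity across replicate spots of either probe orientation.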
row,Sequence,gcPBM binding intensity (ln)
1,GTAGAAAGAAAAATTAGTACTTAAATATTATAAAAA [XGTACX_site8458],9.11
2,ATATAAGTATATCTATGTACATACAATATAAATGTA [XGTACX_site2153],9.09
3,AAAATATATACACAAACATGCATATAATAAATAAAT [TGCATGCA_site711],9.48
4,TCATTTCACAAACACACACACACAATATATTTCCTT [CACACA_site3905],10.1
5,ATATGTTTATTAAATGCATGTCAAGACTTAAGATAT [TGCATGCA_site329],9.24
6,ACCTTTGATATATACACACACATAAAAAAAATATAT [CACACA_site6952],9.93
7,AATGCTATCATTAATGCACACATTTAAACTTAATAT [CACACA_site5878],9.36
8,TAGATATATAGACACACACACATTAATACCTATATT [CACACA_site7605],10.1
9,ATGGATTATACGTGCACACATATATACCAATAAATA [CACACA_site4524],9.43
10,TACCCTGATCGGCATGCATGTAAGTAACAAATATAT [TGCATGCA_site153],9.22
11,TGATATCTTAAGAAATGTACAAAGATATAACCATTT [XGTACX_site1913],9.11
12,CGCACAGACGGACACACACACACATATATATATATA [CACACA_site5249],10.1
13,TATACTTTATATATTTTGTATATATATTTTTTTTAT [TGCATGCA_negctrl_site530],9.34
14,ACCGTGGGAGGACACACACACACACCCACATATATA [CACACA_site4339],10.2
15,TATTTTAATTTTTGTTGTACGCAAATGTGAGGGCAT [XGTACX_site4663],9.17
16,ATACATATATACATATGTACATATATATATATATAT [XGTACX_site8206],9.3
17,TTTTACAAATATTACTGTACACATTTTCATATAATT [XGTACX_site17],9.49
18,TAAAAAAAAATATATAAACACACATATTTATATACA [CACACA_site8469],9.36
19,TAATATACTTAATACACACACGAATATTTATAAATA [CACACA_site6675],9.73
20,TTAATAAGAGAGCAATAGGTGGACTGTTTCTTTTAT [CACACA_negctrl_site1239],9.22
21,TTAAACGTACATAATACACACACATGTAGACATATA [CACACA_site8635],9.79
22,AAAAAAAAAAGACACACACACATATTTATTTATATA [CACACA_site6484],9.93
23,CAAATAAATATTAAAAGTACACACAGATACACTAAT [XGTACX_site3749],9.88
24,ATTTCACAGAGACACACACACAATATATTTCCTTTT [CACACA_site7773],9.94
25,TATAAATAAATTTATACACACACACCCATATATATA [CACACA_site8183],10
